From PubChem BioAssay
Measured potencies and affinities stand elsewhere. Results filed as inconclusive are left out. Active and inactive are the calls of the source. Unless noted, no rule for the calls is given here.

How the values were obtained:
[1] = RMG-1 ovarian cancer cell viability loss – cherry-pick, dose response (AID 687029;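 active = signal drop whose fitted half-maximal concentration is at most twice the top valid dose, in every test run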;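 also: cells exposed to compound for 96 hours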); settings: RMG-1 viability, CellTiterGlo ATP luminescence, 96 h; series mostly up to 35 µM
[2] = IOSE-T80 viability loss, PAX8-independent line – cell-based, cherry-pick, selectivity assay for PAX8 inhibitor project, dose response (AID 687032;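 active = fitted half-maximal concentration for viability loss no higher than twice the top valid dose, in every repeat run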;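 also: cells exposed to compound for 96 h before reading; 0% = neutral control wells and -100% = 2 µM mitoxantrone kill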); settings: CellTiterGlo ATP luminescence, 96 h; series mostly up to 35 µM
[3] = CMV-driven luciferase expression suppression in HEK293 – cell-based, luminescence, dry powder, counter-screen for Pax8 inhibitor project, dose response (AID 743020;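 active = signal-lowering compounds whose fitted half-maximal concentration is at or below twice the top tested dose in every run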;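 also: HEK293 cells stably expressing the CMV luciferase reporter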); settings: HEK293 CMV-luciferase reporter, SteadyGlo luminescence, 24 h; series mostly up to 35 µM
[4] = general cell-killing toxicity readout – plate reader, dry powder samples, cytotoxicity control for PAX8 inhibitor project, dose response (AID 743021); settings: cell line, non-specific cytotoxicity counter-screen; series mostly up to 35 µM
[5] = IGROV1 cell killing – plate reader, dry powder samples, PAX8 inhibitor project, dose response (AID 743043); settings: IGROV1 ovarian cancer cell cytotoxicity; series mostly up to 35 µM;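 also: more negative means fewer viable cells or more cytotoxicity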
[6] = OVCAR-3 cell viability loss – plate reader, dry powder samples, PAX8 inhibitor project, dose response (AID 743044); settings: NIH:OVCAR-3 ovarian cancer cell viability; max activity: at 35 µM, hits give low values unless noted; series mostly up to 50 µM
[7] = toxicity toward immortalized ovarian surface epithelium – cell-based, plate reader, dry powder samples, cytotoxicity control for PAX8 inhibitor project, dose response (AID 743045); settings: IOSE-T80 ovarian epithelial cells; series mostly up to 35 µM;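 also: 0% = neutral control median and -100% = positive control median; more negative values mean more cell killing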
[8] = A2780 cell killing – plate reader, dry powder samples, cytotoxicity control, dose response (AID 743046); settings: A2780 ovarian cancer cytotoxicity; series mostly up to 35 µM;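 also: 0% = neutral control wells and -100% = cytotoxic reference compound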
[9] = OVCAR8 cell viability loss – plate reader, dry powder samples, PAX8 project, dose response (AID 743197); settings: series mostly up to 35 µM

Measured: max activity

C[C@@H]1CCCCO[C@@H](CN(C)C(=O)C2CCCCC2)[C@H](C)CN([C@H](C)CO)C(=O)c2cc(NS(=O)(=O)c3ccc(Cl)cc3)ccc2O1
inactive: [1] | [2] | [3] | [4] | [5] | [6] -13.3% [at 0.5 µM, hits give low values] | [7] | [8] | [9]

C[C@@H]1CCCCO[C@H](CN(C)C(=O)NC2CCCCC2)[C@@H](C)CN([C@@H](C)CO)C(=O)c2cc(NC(=O)Nc3ccc(C(F)(F)F)cc3)ccc2O1
inactive: [1] | [2] | [3] | [4] | [5] | [6] 18.6% [at 2.1 µM, hits give low values] | [7] | [8] | [9]

C[C@H](CO)N1C[C@H](C)[C@H](CN(C)Cc2ccc3c(c2)OCO3)Oc2ccc(NC(=O)Nc3cccc4ccccc34)cc2C1=O
inactive: [1] | [2] | [3] | [4] | [5] | [6] 49.4% [at 4.2 µM, hits give low values] | [7] | [8] | [9]

Cc1ccc(S(=O)(=O)N(C)C[C@H]2Oc3ccc(NC(=O)Cc4ccccc4)cc3C(=O)N([C@H](C)CO)C[C@@H]2C)cc1
inactive: [1] | [2] | [3] | [4] | [5] | [6] 7.17% [at 8 µM, hits give low values] | [7] | [8] | [9]

C[C@@H]1CCCCO[C@H](CN(C)S(=O)(=O)c2cccs2)[C@H](C)CN([C@@H](C)CO)C(=O)c2cc(NC(=O)CCC(F)(F)F)ccc2O1
inactive: [1] | [2] | [3] | [4] | [5] | [6] -17.7% | [7] | [8] | [9]

CCCN(C)C[C@H]1OCCCC[C@@H](C)Oc2ccc(NC(=O)c3ccccc3)cc2C(=O)N([C@H](C)CO)C[C@H]1C
inactive: [1] | [2] | [3] | [4] | [5] | [6] 25.8% [at 0.5 µM, hits give low values] | [7] | [8] | [9]

C[C@@H]1CCCCO[C@H](CN(C)CC2CCCCC2)[C@H](C)CN([C@H](C)CO)C(=O)c2cc(NS(=O)(=O)c3ccc(Cl)cc3)ccc2O1
inactive: [1] | [2] | [3] | [4] | [5] | [6] 10.1% | [7] | [8] | [9]

COc1ccc(S(=O)(=O)Nc2ccc3c(c2)CC(=O)N([C@@H](C)CO)C[C@@H](C)[C@H](CN(C)Cc2ccc(-c4ccccc4)cc2)O3)cc1
inactive: [1] | [2] | [3] | [4] | [5] | [6] 35.7% [at 1 µM, hits give low values] | [7] | [8] | [9]

O=C(C[C@H]1CC[C@H]2[C@@H](COC[C@@H](O)CN2S(=O)(=O)c2ccccc2Cl)O1)N1CCC(Cc2ccccc2)CC1
inactive: [1] | [2] | [3] | [4] | [5] | [6] 32.6% [at 1 µM, hits give low values] | [7] | [8] | [9]

C[C@@H]1CCCCO[C@@H](CN(C)Cc2ccc(Cl)c(Cl)c2)[C@H](C)CN([C@@H](C)CO)C(=O)c2cc(NC(=O)Cc3ccccc3)ccc2O1
inactive: [1] | [2] | [3] | [4] | [5] | [6] -29.2% [at 16 µM, hits give low values] | [7] | [8] | [9]

C[C@@H]1CN([C@H](C)CO)C(=O)c2c(c3ccccc3n2C)-c2ccccc2CO[C@H]1CN(C)S(=O)(=O)c1cccc(F)c1
inactive: [1] | [2] | [3] | [4] | [5] | [6] -15.8% [at 0.26 µM, hits give low values] | [7] | [9]

C[C@@H]1CN([C@H](C)CO)C(=O)c2cc(NS(=O)(=O)c3ccc(Cl)cc3)ccc2O[C@@H](C)CCCCO[C@H]1CN(C)C(=O)C1CCCCC1
inactive: [1] | [2] | [3] | [4] | [5] | [6] -15.5% [at 0.56 µM, hits give low values] | [7] | [9]

C[C@H](NC(=O)C[C@@H]1C[C@@H]2c3cc(NC(=O)Nc4ccc(C(F)(F)F)cc4)ccc3O[C@@H]2[C@@H](CO)O1)c1ccccc1
inactive: [1] | [2] | [3] | [4] | [5] | [7]

C[C@H]1CN([C@@H](C)CO)C(=O)Cc2cc(NC(=O)Nc3ccc(C(F)(F)F)cc3)ccc2O[C@H]1CN(C)C(=O)Nc1ccc(C(F)(F)F)cc1
inactive: [1] | [2] | [3] | [4] | [5] | [6] 24.3% [at 0.56 µM, hits give low values] | [7] | [9]

C[C@H](CO)N1C[C@H](C)[C@H](CN(C)Cc2ccc(C(F)(F)F)cc2)OCCCC[C@H](C)Oc2ccc(NC(=O)Nc3ccccc3)cc2C1=O
inactive: [1] | [2] | [3] | [4] | [5] | [7]

N#C[C@H]1[C@H](c2ccc(C#CC3CCCCC3)cc2)[C@H](CO)N1C(=O)Nc1ccc(F)cc1
inactive: [1] | [2] | [3] | [4] | [5] | [6] -34% [at 0.5 µM, hits give low values] | [7] | [9]

O=C(Nc1ccc(F)cc1)N1CCCCN2[C@@H](CO)[C@@H](c3ccc(-c4cccc(F)c4)cc3)[C@@H]2C1
inactive: [1] | [2] | [3] | [4] | [5] | [6] -20% | [7] | [9]

COc1cccc(S(=O)(=O)N2CC[C@@H]3[C@H](CO)Nc4ccc(C5=CCCCC5)cc4[C@@H]32)c1
inactive: [1] | [2] | [3] | [4] | [5] | [6] 12.1% [at 0.5 µM, hits give low values] | [7] | [9]

C[C@@H]1CN([C@@H](C)CO)C(=O)c2cc(NC(=O)Nc3cccc4ccccc34)ccc2O[C@@H]1CN(C)Cc1ccc2c(c1)OCO2
inactive: [1] | [2] | [3] | [4] | [5] | [6] 8.89% | [7] | [9]

CC(C)CC#Cc1ccc([C@@H]2[C@@H](CO)N3CCCCN(S(=O)(=O)c4ccc(F)cc4)C[C@H]23)cc1
inactive: [1] | [2] | [3] | [4] | [5] | [6] 15.4% [at 16 µM, hits give low values] | [7] | [9]

C[C@H]1CCCCO[C@@H](CN(C)S(=O)(=O)c2cccs2)[C@@H](C)CN([C@@H](C)CO)C(=O)c2cc(NC(=O)NC3CCCCC3)ccc2O1
inactive: [1] | [2] | [3] | [4] | [5] | [6] -5.85% [at 8 µM, hits give low values] | [7] | [8] | [9]

C[C@@H]1CN([C@@H](C)CO)C(=O)Cc2cc(NC(=O)c3ccncc3)ccc2O[C@@H]1CN(C)Cc1ccc(-c2ccccc2)cc1
inactive: [1] | [2] | [3] | [4] | [5] | [6] 8.74% [at 0.26 µM, hits give low values] | [7] | [8] | [9]

C[C@@H]1CN([C@H](C)CO)C(=O)c2cc(NS(=O)(=O)c3ccc(F)cc3)ccc2O[C@@H](C)CCCCO[C@@H]1CN(C)CC1CCCCC1
inactive: [1] | [2] | [3] | [4] | [5] | [7]

Cc1noc(C)c1S(=O)(=O)N(C)C[C@H]1OCCCC[C@@H](C)Oc2ccc(NS(=O)(=O)c3ccc(Cl)cc3)cc2C(=O)N([C@@H](C)CO)C[C@H]1C
inactive: [1] | [2] | [3] | [4] | [5] | [6] -28.8% [at 2.1 µM, hits give low values] | [7] | [9]

Cc1ccc(S(=O)(=O)Nc2ccc3c(c2)C(=O)N([C@@H](C)CO)C[C@@H](C)[C@H](CN(C)S(=O)(=O)c2ccc(Cl)cc2)OCCCC[C@@H](C)O3)cc1
inactive: [1] | [2] | [3] | [4] | [5] | [6] 20.2% [at 0.26 µM, hits give low values] | [7] | [9]

C[C@H]1CCCCO[C@H](CN(C)S(=O)(=O)c2ccc(Cl)cc2)[C@@H](C)CN([C@@H](C)CO)C(=O)c2cc(NS(=O)(=O)c3ccc(F)cc3)ccc2O1
inactive: [1] | [2] | [3] | [4] | [5] | [6] -9.44% [at 4.2 µM, hits give low values] | [7] | [9]

C[C@@H]1CCCCO[C@H](CN(C)S(=O)(=O)c2ccccc2)[C@H](C)CN([C@@H](C)CO)C(=O)c2cc(NS(=O)(=O)c3ccc(Cl)cc3)ccc2O1
inactive: [1] | [2] | [3] | [4] | [5] | [7]
